Measurements reported in PubChem BioAssay AID485313 (National Center for Advancing Translational Sciences (NCATS), 2010).
Hit rate of the full screen: of about 320,000 compounds, about 7,600 (2.4%) were called active. About 3% were inconclusive and are not listed. This is one part of a sample in which actives are shown more often than they occur. The call rests on the fitted dose curve; in most records, active means well fitted activation curve with a large enough effect; inconclusive means small, poorly fitted or top-dose-only effect; inactive means no such curve, though single readings can be large or run the other way.

Assay: qHTS Assay for NPC1 Promoter Activators; further: nearly all actives have a fitted effect of over 60% in size;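 on activation: reporter is driven by a mutant NPC1 promoter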
Details: Huh7 NPC1 promoter luciferase reporter, 24 h; series mostly up to 9.22 µM
Summary of the method: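 Huh7 reporter cells (NPC1 promoter driving luciferase) are dosed with compound for 24 h at 37 °C, 5% CO2; luciferase detection reagent is then added and luminescence measured after 10 min at ambient temperature.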
Potency means the concentration at half of the fitted maximal effect.

Potency, inactive:
CCCCN(CC(=O)Nc1cccc(S(=O)(=O)N2CCCC2)c1)Cc1nc2ccccc2c(=O)[nH]1
O=C(/C=C/c1cccc([N+](=O)[O-])c1)OCC(=O)N1CCOCC1
O=C(Nc1cccnc1Cl)c1cc(-c2cccc(Cl)c2)on1
COc1ccccc1CC(=O)Nc1ccc([N+](=O)[O-])cc1OC
COc1ccc(Cn2c(=S)[nH]c3cc(C(=O)N4CCCCC4)ccc3c2=O)cc1
COc1cc2c(cc1OC)/C(=C/C(=O)c1ccc(NC(C)=O)cc1)NCC2
CCN(CC)C(=O)N(CC)Cc1ccccc1
CCc1ccccc1NC(=O)CN(C)C(=O)c1cc(C2CC2)nn1-c1ccccc1
O=C(Nc1ccon1)c1cccc(Cl)c1
COc1ccc(-c2nnc3n2CCCCC3)cc1
CCC(C(=O)N1CCN(S(=O)(=O)c2sc(C(=O)O)c(C)c2C(=O)O)CC1)c1ccccc1 (centres undefined)
Cc1ccc(NC(=O)C2CC(c3ccc(F)cc3)=NO2)cc1 (centres undefined)
Cc1ccc(C(=O)OCc2nc(N)nc(Nc3ccccc3C)n2)cc1
CC(C)CN(Cc1c(O)ccc2c(=O)c(-c3ccccc3)coc12)CC(C)C
COc1ccc(C(=O)Nc2cccc(S(C)(=O)=O)c2)cc1
O=C(NCCc1ccccc1)c1ccc2c(c1)N(Cc1ccccc1)CCS2
COc1cc(/C=N/N2CCN(c3ccccc3)CC2)ccc1OC(C)=O
O=C(/C=C/NCc1ccc(F)cc1)c1ccccc1
COc1ccc(-c2noc(CN(C)S(=O)(=O)c3ccc(C)cc3)n2)cc1
CCCCc1ccc(NS(=O)(=O)c2cccc(C(=O)N3CCCN(C)CC3)c2)cc1
CC(=O)c1c(C)[nH]c(C(=O)OCC(=O)Nc2c(C)n(C)n(-c3ccccc3)c2=O)c1C
CCN(CC)c1ccc(C(=O)N/N=C/c2ccc(N3CCOCC3)cc2)cc1
CCc1noc(C)c1C(=O)N1CCN(S(=O)(=O)c2cccc(C(F)(F)F)c2)CC1
O=C(Nc1cccc(-c2nc3ncccc3o2)c1)c1ccco1
CC(=O)Nc1ccc(-c2csc(NC=C3C(=O)OC(C)(C)OC3=O)n2)cc1
O=C(COC(=O)CCCN1C(=O)c2cccc3cccc(c23)C1=O)NC1CCS(=O)(=O)C1 (centres undefined)
Cc1cc(NC(=O)COc2ccc([N+](=O)[O-])cc2)no1
O=S(=O)(c1cccs1)N1CCN(CCOc2ccccc2)CC1
Cc1nonc1C1CCCN1C(=O)c1cc(COc2cccc(C(F)(F)F)c2)on1 (centres undefined)
CC(C(=O)N1CCc2ccccc21)N(C)CC(=O)Nc1ccc(F)cc1 (centres undefined)
COc1ccc(S(=O)(=O)N2CCN(C(C)C(=O)Nc3ccc(C(C)C)cc3)CC2)cc1 (centres undefined)
CC1(C)O[C@@H]2[C@H](O1)[C@@H](COS(=O)(=O)O)O[C@H]2n1cnc2c(=O)[nH]cnc21
COc1ccc(OC)c(-c2csc(-c3cccs3)n2)c1
O=C(Nc1ccccc1)c1ccco1
Cc1ccc(F)cc1NC(=O)c1ccc2c(c1)OCO2
COc1ccc(Cl)cc1C(=O)OCC(=O)NCc1cccs1
Cc1cccc(C(=O)NC(=S)N2CCN(c3ccc([N+](=O)[O-])cc3)CC2)c1
COc1ccc(CNc2nccs2)cc1
O=C(CNC(=O)c1ccccc1Br)NNC(=O)c1cccs1
COc1ccccc1NC(=O)COC(=O)COc1ccccc1F
COC(=O)c1ccc(C)c(NC(=O)C2CC(=O)N(C3CCCC(C)C3C)C2)c1 (centres undefined)
Cc1cccnc1CC(C)NC(=O)c1cc(COc2cncc(Cl)c2)on1 (centres undefined)
CC(=O)Nc1ccc(C(=O)Nc2nc(-c3cc(C)n(Cc4ccccc4)c3C)cs2)cc1
O=C(CCNC(=O)c1ccc(Br)cc1)NCC(c1ccco1)N1CCCCC1 (centres undefined)
COc1ccc(/C(O)=C2/C(=O)C(=O)N(c3nc(C)c(C)s3)C2c2ccco2)cc1 (centres undefined)
O=C(CSc1nc2ccccc2[nH]1)Nc1nc(-c2ccccc2)c(-c2ccccc2)o1
CC1(C)CC(=O)C=C(c2ccc(Cl)c(C(F)(F)F)c2)C1
CCOc1ccccc1NC(=O)Cc1cccs1
C=CCN(CC=C)C(=O)CN1C(=O)c2ccccc2C1=O
Cc1ccc(-c2nc3c(cnn3-c3ccccc3)c(=O)o2)cc1
O=S(=O)(c1ccc(SCc2ccccc2)nc1)N1CCCCCC1
CSCC[C@H](NC(=O)OC(C)(C)C)C(=O)N/N=C/c1cc2ccc(C)cc2nc1Cl
CCOC(=O)c1cc(C(C)C)sc1NC(=O)COC(=O)c1nccnc1N
Cc1cnc(C(=O)OCC(=O)N2CCc3ccccc32)cn1
CCC(=O)c1ccc(OCC(=O)OCC(=O)N2CCc3ccccc3C2)cc1

Potency, active:
c1ccc(CSc2nnc(-c3ccco3)n2Cc2ccccc2)cc1 2820 nM
CN(C)c1ccnc2sc(C(=O)c3ccccc3)c(N)c12 2510 nM
COc1ccc(NC(=O)C2COc3ccccc3O2)cc1 (centres undefined) 2820 nM
O=C(Nc1ncc([N+](=O)[O-])s1)C1COc2ccccc2O1 (centres undefined) 3550 nM
CC(C)(C)c1ccc(/C=C/C(=O)Nc2ncccn2)cc1 3980 nM
Cc1nc(-c2ccc(NC(=O)c3cccs3)cc2)cs1 355 nM
COc1ccc(OCc2cc(C(=O)N3CCCC3)no2)c2ccccc12 3160 nM
COc1ccccc1-c1cc(C(=O)N2CCCCC2)no1 3550 nM
O=C(c1cc(-c2ccc(O)cc2)on1)N1CCOCC1 891 nM
O=C(c1cc(-c2cccs2)on1)N1CCCCC1 1000 nM
C=CCc1c(C)nc2cc(-c3ccccc3)[nH]n2c1=O 1780 nM
CC1CN/C(=C\C(=O)c2ccc(Br)cc2)C(=O)N1 (centres undefined) 891 nM
O=C(Nc1ccc(C2CC2(Cl)Cl)cc1)c1cccc([N+](=O)[O-])c1 (centres undefined) 2000 nM
C=CCN1CCN(C(=O)CCCc2ccccc2)CC1 316 nM
